Assay outcomes as filed in PubChem.
Sampled rows, rich in hits. Any-hit rate of the full collection: about 3.1%.
Tau fibril FP = blocks human tau fibril formation measured by polarization; Potency, µM (top dose mostly 57.7 µM), for inactives: at the highest dose activity, negative = inhibition, actives largely listed as inhibitors; K18 P301L tau heparin fibrillization, Alexa594 FP, 6 h; P10636; 0.39% of 280,000 active; further: nearly all actives have a fitted effect of over 55% in size
Target sequence (P10636 561-689 P618L limits assumed): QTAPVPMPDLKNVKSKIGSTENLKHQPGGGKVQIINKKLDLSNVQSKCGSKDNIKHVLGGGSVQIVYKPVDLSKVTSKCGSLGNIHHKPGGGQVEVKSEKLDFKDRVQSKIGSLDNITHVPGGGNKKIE
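Heparin (20 uM) drove fibril formation of recombinant tau K18 P301L, 15 uM unlabeled with 0.24 uM Alexa 594 label, for 6 hr at 37 C in 100 mM sodium acetate pH 7. Fluorescence polarization (555/632 nm) read 1 hr after 30 uM ThT.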
TexasRed fluor = Texas Red fluorescence interference in TRb-SRC2 counter-screen | 0.29% of 280,000 active | Potency, µM (top dose mostly 106 µM), for the others: at the highest dose fluorescence change, negative = quenching | TRb/SRC2 Texas Red total fluorescence interference | AID 1479; active means well fitted curve in either direction with a large enough effect; inconclusive means small, poorly fitted or top-dose-only effect
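Human TRβ ligand-binding domain (0.6 uM) and Texas Red SRC2 peptide (20 nM) in Tris buffer with 1 uM T3 and 5% DMSO were incubated with pinned compound for 5 hr at ambient temperature. Total fluorescence was computed as S + 2P (555/632 nm).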
Tau fluor counter = counter-screen for tau fibril formation inhibitors; tau K18 P301L Alexa594 fluorescence, heparin fibrillization; Potency, µM (doses to about 57.7 µM), inactives show at the top dose activity change, negative = decrease; 0.93% of 280,000 active; AID 1463; further: nearly all actives have a fitted effect of over 55% in size
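Human K18 P301L tau (15 uM unlabeled plus 0.24 uM Alexa 594-labeled, final) in 100 mM sodium acetate pH 7 was mixed with compound and 20 uM heparin and incubated 6 hr at 37 C.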
TRb-SRC2 inh = inhibitors of human thyroid hormone receptor beta-SRC2 interaction; Potency, µM (titrated, usually from 106 µM), for inactives: top-dose activity change, negative = inhibition, actives largely listed as inhibitors; 0.065% of 280,000 active; P10828; TRbeta-SRC2 peptide binding, fluorescence polarization; receptor liganded with 1 µM T3;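 further: plate controls were bound peptide for no effect and peptide without receptor for full effect; nearly all actives have a fitted effect of over 50% in size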
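Fluorescence polarization of 20 nM Texas Red SRC2 peptide with 0.6 uM human TRb ligand-binding domain, in Tris buffer with 1uM T3 and 5% DMSO. Incubated 5 hr ambient; normalized to unbound and bound controls.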
Tau fibril ThT = tau fibrillization inhibition (ThT binding); P10636; recombinant tau K18 P301L, heparin-induced fibrillization, ThT fluorescence; Potency, µM (titrated, usually from 57.4 µM), inactives show at the top dose activity, negative = inhibition, most hits filed as inhibitors; 2.1% of 270,000 active; AID 1460; further: nearly all actives have a fitted effect of over 55% in size
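Fibril formation assay: tau K18 P301L at 15 uM with trace Alexa 594 label, heparin inducer 20 uM, pH 7 sodium acetate buffer, 37 C for 6 hr; endpoint ThT signal.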
GoLoco inh red = blocks human Gai1 binding to RGS12 GoLoco peptide, red readout; P63096; 0.44% of 230,000 active; Potency, µM (titrated, usually from 61.6 µM), inactives show top-dose activity, negative = inhibition, most hits filed as inhibitors; Gai1:RGS12 GoLoco peptide FP, rhodamine, 10 min; AID 880; active means well fitted inhibition curve with a large enough effect, not every such curve was filed as active; inactive means no such curve, though single readings can be large or run the other way; further: nearly all actives have a fitted effect of over 30% in size
Target sequence (P63096 whole entry, looked up): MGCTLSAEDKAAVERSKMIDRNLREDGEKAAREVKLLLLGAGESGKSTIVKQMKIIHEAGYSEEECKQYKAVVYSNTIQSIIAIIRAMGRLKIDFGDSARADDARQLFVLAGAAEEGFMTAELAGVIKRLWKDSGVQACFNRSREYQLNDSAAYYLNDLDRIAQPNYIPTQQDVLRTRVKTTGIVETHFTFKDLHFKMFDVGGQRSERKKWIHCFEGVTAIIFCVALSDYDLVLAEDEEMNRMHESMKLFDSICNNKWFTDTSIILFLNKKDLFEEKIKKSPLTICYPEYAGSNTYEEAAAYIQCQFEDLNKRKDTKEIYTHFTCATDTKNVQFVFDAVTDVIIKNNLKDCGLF
* hit, by the source's call; ? = inconclusive; · = not tested or not shown; [ ] = dose if it differs, or a comment. Unless noted, the call rests on the fitted dose curve; in most records, active means well fitted curve in the direction sought with a large enough effect; inconclusive means small, poorly fitted or top-dose-only effect, or another doubt; inactive means no such curve, though single readings can be large; an effect the other way counts as inactive or inconclusive. Unless noted, on the % scale 0 is the no-effect control and ±100 the full control effect; potency means the concentration at half of the fitted maximal effect.

SMILES	Tau fibril FP	TexasRed fluor	Tau fluor counter	TRb-SRC2 inh	Tau fibril ThT	GoLoco inh red
Cc1ccn2c(=O)c(C(=O)NC(C)c3ccccc3)c(O)nc2c1 (centres undefined)	-2%	3%	-1%	-5%	6%	·
COc1ccc(CN(CCCN2CCOCC2)S(=O)(=O)N(C)C)cc1OC	-5%	-5%	-4%	-3%	-5%	12%
C=C(C)COc1ccc(-c2[nH]ncc2Oc2ccccc2OC)c(O)c1	?	1%	14µM*[quencher]	-11%	?	4%
O=C1C=C(Nc2ccc(O)cc2)C(=O)c2ccccc21	?	-3%	16µM*[quencher]	1%	13µM*	5%
COc1cccc(N2CCN(C(=O)c3cc4c(=O)n(Cc5cccnc5)ccc4nc3C)CC2)c1	-4%	-3%	3%	9%	0%	·
COC(=O)[C@@H](N)CS	?	0%	-28%	1%	14µM*	15%
O=C(N/N=C/c1c[nH]c2ccccc12)c1cc(-c2ccccc2)n[nH]1	15%	-7%[53 µM]	25µM*[quencher]	6%[53 µM]	?	12%
COCCCN1C(=O)/C(=C/c2ccc(CNS(=O)(=O)c3ccccc3)o2)C(C(=O)OC)=C1C	?	4%	-19%	-3%	14µM*	4%
CCn1c(C)nc2cc(C(=O)NNC(=S)Nc3ccc(Cl)cc3Cl)ccc21	7%	8.9µM*[quencher]	-2%	-21%[53 µM]	0%	62%
O=C(Cc1c[nH]c2ccccc12)N/N=C/c1ccc(F)cc1	13%	-16%	-15%	-2%	-10%	0%
CN1C(=O)/C(=C/C=C2/CCCN2C)N(C)C1=S	?	0%	-26%	-3%	20µM*	3%
Cc1ccc(NCC(=O)c2ccc([N+](=O)[O-])cc2)cc1	?	1%	?	4%	18µM*	4%
O=C(O)c1ccccc1-c1ccccc1C(=O)c1ccccc1	·	·	·	·	·	5%[14.2 µM]
C=CCn1c(N)c(C(=O)Nc2cccc(C)c2)c2nc3ccccc3nc21	?	0%	11µM*[quencher]	-5%	?	7%
CCCc1oc2ccc(NS(=O)(=O)c3ccc(OCC)cc3)cc2c1C(=O)OCC	-16%	-2%	?	7%	-4%	·
CC1CCc2c(sc3ncnc(SCC(=O)N4CCN(C(=O)c5ccco5)CC4)c23)C1 (centres undefined)	0%	-2%	6%	-8%	-11%	-7%
Cc1ccc2c(CC(=O)Nc3ccc(S(=O)(=O)N4CCC(C)CC4)cc3)coc2c1	10µM*	1%	?	4%	8%	·
CC(=O)N1CCN(c2ccccc2NC(=O)c2ccc(C#N)cc2F)CC1	-1%	0%	-10%	3%	-6%	3%
Cc1sc2nc3c(SC(C)C(=O)O)cc(C(=O)c4ccccc4O)cn3c(=O)c2c1C (centres undefined)	-12%	-2%	-7%	3%	14µM*	32%
Oc1ccccc1/C=N/Nc1ccccc1	18%	-6%	25µM*[quencher]	-4%	?	-2%
Cc1ccc(N=Nc2ccc(O)c(/C=N\NC(=O)c3ccc(N)cc3)c2)cc1C	?	-6%	?	1%	?	13%
Oc1ccc(C=Nc2ccc3ncccc3c2)c(O)c1	?	?	?	?	6.3µM*	80%
COc1cccc(NC(=O)c2ccc(NC(=O)C(C)(C)C)cc2)c1	7%	-2%	6%	-2%	0%	4%
CCN1CCN(c2c(Cl)cccc2NC(=O)c2ccc3nsnc3c2)CC1	-5%	-4%	-18%	-6%	·	5%
O=C(Sc1cccc2cccnc12)c1ccc(F)cc1	?	-2%	-11%	1%	?	0%
CCOC(=O)c1cccc(NC(=O)c2ccc3c(c2)nnn3CC)c1	-10%	0%	-20%	0%	?	·
